Assay results published in a collection of fitness landscapes (doi:10.1038/s41467-024-54723-y).
In all, about 18,000 sequences were measured (“TetR repression strength (sort-seq, GFP reporter)”: median about 0.23, highest 2% from about 0.68 on). Many of the other results were omitted from the sample, so the highest values are more common in it than they were.

Molecular target: TetR (class B, Tn10) (UniProt P04483)
Experiment: TetR repression strength (sort-seq, GFP reporter) (relative to tetO2 = 1); higher = stronger repression
Details: E. coli
Summary of the method: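 Escherichia coli SIG10-MAX cells carried a low-copy plasmid library in which eight operator positions were randomized between a constitutive promoter and sfGFP, and TetR was expressed constitutively. After 5 h of growth at 37 °C in LB with 50 µg/mL chloramphenicol, 10^6 cells were FACS-sorted into 13 fluorescence bins, and each bin was Illumina-sequenced. Repression strength was the top bin index plus one minus the read-weighted mean bin, divided by the value for the unaltered operator. Across three independent transformations, only library members with ≥30 reads in every replicate and a CV ≤0.5 were averaged.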

Chain of TetR (class B, Tn10) (P04483 whole entry): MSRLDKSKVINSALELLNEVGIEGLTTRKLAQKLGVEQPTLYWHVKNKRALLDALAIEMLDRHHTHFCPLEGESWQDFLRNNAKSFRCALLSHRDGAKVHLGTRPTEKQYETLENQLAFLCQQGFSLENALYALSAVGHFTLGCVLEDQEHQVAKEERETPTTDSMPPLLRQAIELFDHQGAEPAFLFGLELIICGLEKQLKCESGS

Sequence	TetR repression strength
TCCCCCTAAGTTATAGAGA	0.525
TCCCTCTGAGTGCTCGAGA	0.315
TCCCCGTCAGTGCGGGAGA	0.0283
TCCCGTCGAGTTAAGGAGA	0.815
TCCCCGGCAGTATGTGAGA	0.189
TCCCGAGGAGTGTTCGAGA	0.224
TCCCTTTAAGTTCTCGAGA	0.271
TCCCATCTAGTGTGTGAGA	0.253
TCCCAACAAGTGGATGAGA	0.243
TCCCAGCGAGTCCAGGAGA	0.27
TCCCGTACAGTCGGGGAGA	0.698
TCCCATGGAGTGTTAGAGA	0.246
TCCCTAGGAGTTAGGGAGA	0.979
TCCCGTATAGTCTGGGAGA	0.198
TCCCTTTTAGTGATAGAGA	0.512
TCCCAGCAAGTGTGTGAGA	0.1
TCCCGTGTAGTTCTGGAGA	0.189
TCCCCGCGAGTAGGGGAGA	0.245
TCCCTATGAGTGATAGAGA	0.765
TCCCATCGAGTACTGGAGA	1.02
TCCCGGGCAGTACAAGAGA	1.05
TCCCTCGGAGTCTGCGAGA	0.522
TCCCGGTAAGTGATGGAGA	0.338
TCCCGCCGAGTGGACGAGA	0.514
TCCCTATCAGTGACAGAGA	0.863
TCCCTAAGAGTACCAGAGA	0.429

Sequence	TetR repression strength
TCCCTTGTAGTTGAAGAGA	0.148
TCCCGGTTAGTTACGGAGA	0.211
TCCCAAGGAGTGATAGAGA	0.977
TCCCCAGGAGTGATAGAGA	0.339
TCCCTTGGAGTGGTAGAGA	0.172
TCCCTGTGAGTGACGGAGA	0.115
TCCCGCTGAGTGTCAGAGA	1.09
TCCCGTCCAGTGTGTGAGA	0.22
TCCCAACTAGTCGAAGAGA	0.267
TCCCCGAAAGTGACCGAGA	1.21
TCCCGCAGAGTGTAAGAGA	0.753
TCCCGGGAAGTTGATGAGA	0.0797
TCCCAGTGAGTGATAGAGA	0.528
TCCCAAAGAGTGGAGGAGA	0.388
TCCCGTGGAGTGCCTGAGA	0.0904
TCCCAATAAGTGATTGAGA	0.408
TCCCGGAGAGTATAAGAGA	0.289
TCCCTATCAGTGAGAGAGA	0.948
TCCCATAAAGTGACGGAGA	0.305
TCCCCTAGAGTCGATGAGA	0.271
TCCCCTCAAGTCGAGGAGA	0.125
TCCCGCATAGTAGGTGAGA	0.317
TCCCTATCAGTTGAAGAGA	0.55
TCCCTCACAGTGTGGGAGA	1.22
TCCCTTATAGTCGCGGAGA	0.142
TCCCAATGAGTGGGCGAGA	0.238

Sequence	TetR repression strength
TCCCTATCAGTGTCAGAGA	0.958
TCCCCAACAGTCTTGGAGA	0.692
TCCCACATAGTGGTAGAGA	0.199
TCCCTATTAGTGTGTGAGA	0.219
TCCCTGGCAGTTAGGGAGA	0.365
TCCCTTCAAGTCATTGAGA	0.0199
TCCCTAAAAGTGGGAGAGA	0.203
TCCCTGATAGTGGGGGAGA	0.0581
TCCCGTTGAGTGTATGAGA	0.181
TCCCGATCAGTGTTAGAGA	0.556
TCCCGCTCAGTGTCAGAGA	0.244
TCCCGTGTAGTTGTTGAGA	0.0138
TCCCGTGGAGTGTTCGAGA	0.914
TCCCGCCTAGTCACTGAGA	0.682
TCCCCCACAGTGAGGGAGA	0.311
TCCCGCTCAGTTGGGGAGA	0.186
TCCCGGATAGTTGATGAGA	0.285
TCCCCATCAGTGCTGGAGA	0.157
TCCCCGGGAGTTATGGAGA	0.274
TCCCCGTAAGTGCAGGAGA	0.21
TCCCCGTGAGTCAGAGAGA	0.963
TCCCCGGCAGTCGCAGAGA	0.207
TCCCTGCGAGTAGTCGAGA	0.542
TCCCAGAAAGTCGGGGAGA	0.0115
TCCCCTCGAGTGTGTGAGA	0.125
TCCCTATGAGTGTGAGAGA	0.252

Sequence	TetR repression strength
TCCCGGGTAGTTACTGAGA	0.123
TCCCTCCCAGTGGAAGAGA	0.491
TCCCAGTCAGTCGGGGAGA	0.776
TCCCGTTCAGTTCCTGAGA	0.705
TCCCTTATAGTGGGGGAGA	0.161
TCCCATTAAGTGATCGAGA	0.344
TCCCGGTGAGTGCGAGAGA	0.189
TCCCGTGCAGTTGCAGAGA	0.376
TCCCGGTTAGTGTAGGAGA	0.172
TCCCTTCTAGTCTAAGAGA	0.306
TCCCGTAGAGTAATGGAGA	0.344
TCCCTTGGAGTCGTTGAGA	0.304
TCCCATTGAGTTGCTGAGA	0.153
TCCCTGCTAGTGATAGAGA	0.638
TCCCTGGTAGTGAGAGAGA	0.326
TCCCTCTTAGTGTGGGAGA	0.0777
TCCCGGTGAGTAAACGAGA	0.0592
TCCCCAGAAGTGCGTGAGA	0.0661
TCCCGACAAGTGATAGAGA	0.642
TCCCCTGGAGTTTGGGAGA	0.286
TCCCTATGAGTGACCGAGA	0.604
TCCCTACAAGTGGATGAGA	0.221
TCCCCTTGAGTTGAGGAGA	0.707
TCCCAGTAAGTATCGGAGA	0.221
TCCCTACAAGTCATCGAGA	0.309
